From PubChem BioAssay come the findings set out here.

Test [1] has as its system Human papillomavirus type 1a protein E7 (residues 44-93). The test is described as follows: HPV1a E7 fragment binders on microarrays, primary screen, biochemical, small-molecule microarray, residues 44-93, 635 nm fluorescence (AID 1108).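 Further: E7 fragment applied at 1 µg/mL in TBST for 1 h at 4 C; score combines spot fluorescence with its signal to noise ratio.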 The settings on record: small-molecule microarray binding, fluorescence 635 nm; higher = more signal.
A short description of test [2]: modulators of HCV replicon luciferase signal, primary screen, HCV replication inhibitor project, Huh7 cells, luciferase reporter (AID 1109).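 Further: huh7 hepatoma cells harbouring a luciferase neomycin HCV replicon reporter; luciferase luminescence as measure of HCV replicon replication; test concentration not given here.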 The settings on record: 48 h, higher = more signal. Background: In antiviral work, replicon cells carry a viral genome segment that copies itself.
Test [3] addresses Left-right determination factor 2 (Homo sapiens) (UniProt O00292). In words: LEFTY2 binders on small-molecule microarrays, primary screen, biochemical, small-molecule microarray, 635 nm fluorescence scan (AID 1110). The settings on record: LEFTY2 binding, higher = more signal.
The target in test [4] is Calmodulin-1 (Homo sapiens) (UniProt P0DP23). The test is described as follows: CALM1 binders on microarrays, EGTA buffer, profiling panel, biochemical, small-molecule microarray, Cy5-labelled CALM1 (AID 1111).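 Further: labelled calmodulin applied in Tris saline Tween buffer holding calcium plus EGTA and DTT.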 The following applies: Cy5-CALM1 binding fluorescence, higher = more signal.
For test [5] the target is unchanged. The test is described as follows: calcium-bound CALM1 binders on microarrays, profiling panel, artefact control for SMM control-protein annotation, biochemical, small-molecule microarray, Cy5-labelled CALM1, plus calcium (AID 1112).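 Further: score merges spot fluorescence with signal to noise from triplicate slides.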 The following applies: Cy5-CALM1 binding fluorescence, higher = more signal.
Test [6] in a line: small-molecule microarray binders of probe aWnt5a, primary screen, biochemical, biotinylated probe, 635/667 nm fluorescence (AID 1113).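 Further: score merges 667 nm fluorescence intensity with signal-to-noise per printed feature.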 The settings on record: higher = more signal.
The nature of test [7]: small-molecule microarray binders of probe aShh, primary screen, biochemical, biotinylated probe, 635/667 nm fluorescence (AID 1114).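 Further: probe is biotin-labelled aShh protein from a stem cell growth factor screen; measures binding of labelled protein to compounds printed on the slide; score merges feature fluorescence at 667 nm with signal-to-noise.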 The following applies: higher = more signal.
Test [8] is described as follows: small-molecule microarray binders of probe aNog, primary screen, biochemical, biotinylated probe, 635/667 nm fluorescence (AID 1115).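 Further: probe is biotinylated aNog protein used at 0.15 µg/mL for 1 h at 4 C; z-score combines 667 nm fluorescence of each spot with its signal to noise.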 The settings on record: higher = more signal.
The target in test [9] is Torsin-1A-interacting protein 1 (Homo sapiens) (UniProt Q5JTV8). In words: LAP1 binders from COS7 cell lysate, primary screen, small-molecule microarray, 635/667 nm fluorescence (AID 1116). The following applies: COS7-hLAP1 lysate binding, 635 nm fluorescence, higher = more signal.
In test [10] the target is Alpha-bungarotoxin (Bungarus multicinctus) (UniProt P60615). In words: alpha-bungarotoxin binders on microarray, profiling panel, artefact control for SMM control protein annotation, biochemical, small-molecule microarray, Alexa647 label, 635/667 nm fluorescence (AID 1117). The settings on record: alpha-BTX-A647 binding fluorescence, higher = more signal.
Alpha-bungarotoxin (Bungarus multicinctus), sequence (P60615 whole entry, looked up): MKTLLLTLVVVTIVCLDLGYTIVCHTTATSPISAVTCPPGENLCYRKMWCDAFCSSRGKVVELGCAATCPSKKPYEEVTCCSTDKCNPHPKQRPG

Left-right determination factor 2 (Homo sapiens), sequence (O00292 whole entry, looked up): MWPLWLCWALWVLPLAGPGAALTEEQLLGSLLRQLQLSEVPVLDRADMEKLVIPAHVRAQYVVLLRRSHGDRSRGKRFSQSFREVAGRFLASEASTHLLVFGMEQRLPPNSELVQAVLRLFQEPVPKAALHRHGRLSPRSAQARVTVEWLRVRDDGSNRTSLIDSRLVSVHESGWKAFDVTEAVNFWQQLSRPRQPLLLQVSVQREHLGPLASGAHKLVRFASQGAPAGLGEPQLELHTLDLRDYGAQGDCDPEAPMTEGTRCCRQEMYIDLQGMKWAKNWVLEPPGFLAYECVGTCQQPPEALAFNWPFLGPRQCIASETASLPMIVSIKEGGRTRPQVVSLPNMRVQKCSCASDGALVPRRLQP
Torsin-1A-interacting protein 1 (Homo sapiens), sequence (Q5JTV8 whole entry, looked up): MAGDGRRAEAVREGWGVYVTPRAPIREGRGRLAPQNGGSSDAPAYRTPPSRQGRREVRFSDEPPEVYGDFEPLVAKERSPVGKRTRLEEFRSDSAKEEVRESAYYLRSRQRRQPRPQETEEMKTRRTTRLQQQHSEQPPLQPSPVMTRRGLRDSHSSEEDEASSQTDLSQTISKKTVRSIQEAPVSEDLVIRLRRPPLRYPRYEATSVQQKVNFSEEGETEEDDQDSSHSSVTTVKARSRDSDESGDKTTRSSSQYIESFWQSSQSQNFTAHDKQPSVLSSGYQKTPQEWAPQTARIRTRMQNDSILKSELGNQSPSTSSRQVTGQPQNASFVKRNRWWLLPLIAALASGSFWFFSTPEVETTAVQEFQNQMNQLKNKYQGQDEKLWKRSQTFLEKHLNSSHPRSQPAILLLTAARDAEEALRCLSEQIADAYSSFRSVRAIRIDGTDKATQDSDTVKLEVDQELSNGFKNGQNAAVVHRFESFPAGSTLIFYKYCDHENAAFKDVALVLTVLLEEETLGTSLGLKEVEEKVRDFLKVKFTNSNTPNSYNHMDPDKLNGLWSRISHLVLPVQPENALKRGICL

For the compound `CCOC(=O)[C@H](Cc1ccccc1)NC(=O)CCC1CC(OC(=O)NCCc2ccc(F)cc2)CC2(CCCC(COC(=O)NCCCN3CCCC3=O)O2)O1` (stereo not given in full), the composite z-score in [1] was 1.35; in [3], 0.612; in test [4], 0.566; in test [5], -0.043; in [6], -0.0222; in [7], 0.149. The composite z-score in [8] worked out at 0.0083; in test [9], 0.0166; in test [10] it was 0.261. This compound had a z-score in test [2] of -0.427.

On to `CCOC(=O)[C@H](Cc1ccccc1)NC(=O)CCC1CC(OC(=O)NCCc2ccc(F)cc2)CC2(CCCC(COC(=O)NCC3CCCCC3)O2)O1` (stereo not given in full), for which the composite z-score in [1] is 1.38; in test [3] it was 1.03; in test [4] it was 0.325; in [5], -0.207; in test [6], -0.232; in [7] it was -0.2. The composite z-score in [8] was -0.273; in [9], 0.237; in test [10], 0.289. In addition, in test [2], the z-score was -0.019.

For `CC(CCN1CCc2nc(-c3ccccc3)c(-c3ccccc3)cc2C1)=NOC[C@@H](O)COCc1ccco1`, the composite z-score was 0.58 in test [1]; 0.718 in [3]; -0.216 in test [4]; -0.625 in test [5]; -0.0346 in test [6]; 0.0048 in [7]. The composite z-score was -0.0524 in test [8], 0.323 in [9] and 0.365 in test [10]. The z-score in test [2] was -1.11.

In the case of `CC(C)=CCCC(C)=CCON=C1C[C@@H](O)[C@@H](O)[C@@H]2[C@@H]3C(=O)N(c4cccc(Oc5ccccc5)c4)C(=O)[C@@H]3CC[C@@H]12`, the composite z-score in test [1] is 1.21; in test [3], 0.353; in [4], 0.33; in test [5] it was -0.126; in test [6], -0.13; in test [7] it was -0.0064. Moreover, the composite z-score in [8] was -0.287; in test [9], 0.444; in test [10], 0.305. Also, the z-score in test [2] is -1.36.

For the compound `COc1cccc([C@H]2Oc3ccc(OC)cc3C(=NO[C@H](C)c3cn([C@H](CO)Cc4ccccc4)nn3)[C@@H]2O)c1`, the composite z-score in test [1] was -0.995; in test [3] it was 0.323; in test [4] it was -1.57; in test [5], -0.45; in test [6] it was -0.175; in [7] it was -0.229. Besides, the figures for the composite z-score in test [8], in test [9] and in test [10] were -0.141, 0.169 and -0.689, respectively. In test [2], this compound yielded a z-score of -1.74.

As to `CC[C@@H](c1ccccc1)n1c(=O)n2n(c1=O)[C@H]1[C@H](O)[C@@H]3O[C@@H]3C(=O)[C@H]1CC2`, the composite z-score in test [1] is 0.225; in [3], 0.497; in [4], -0.202; in test [5], -0.246; in test [6] it was -0.101; in [7], -0.0474. For the same compound, the composite z-score is -0.209 in test [8], -0.113 in test [9] and 0.414 in test [10]. Also, the z-score in [2] was -4.01.

Consider `CCCNC(=O)OC[C@H]1O[C@H](CCON=C(C)CCC(=O)OC[C@H]2O[C@H](c3ccccc3)C=C[C@@H]2Oc2ccc(OC)cc2)C=C[C@@H]1Oc1ccc(OC)cc1`, for which the composite z-score was -0.996 in [1]; -0.126 in test [3]; -0.449 in test [4]; -0.678 in test [5]; -0.0685 in test [6]; -0.138 in test [7]. The results for the composite z-score in [8], in test [9] and in test [10] were -0.0039, 0.23 and -0.183, respectively. The z-score in [2] was -1.17.

With `CCOC(=O)CCN1C(=O)[C@H]2[C@H]3[C@H](O)[C@H](O)CC(=NOCc4ccccc4)[C@H]3CC[C@H]2C1=O`, the composite z-score was -0.207 in test [1]; 0.389 in test [3]; -0.205 in test [4]; -0.329 in test [5]; -0.174 in test [6]; -0.0977 in test [7]. Moreover, the composite z-score is -0.0312 in test [8], 0.0908 in test [9] and 0.857 in test [10]. In test [2], this compound returned a z-score of 0.676.

As to `CC(C)[C@@H](OCc1ccccc1)[C@H](C)C=NOC[C@@H](O)COCc1ccco1`, the composite z-score in test [1] was -0.549; in [3], -1.05; in test [4] it was -1.71; in test [5] it was -1.81; in test [6], -0.204; in test [7] it was -0.37. Also, the composite z-score was -0.577 in test [8], -1.05 in test [9] and -0.0069 in test [10]. In test [2], this compound displayed a z-score of -2.38.

On to `C[C@@H]1CC[C@H]2C(=O)O[C@@H](COc3ccc(C(C)(C)C)cc3)CN2[C@@H]1c1ccc(Br)cc1`, for which the composite z-score is -0.631 in test [1]; -0.403 in [3]; -0.121 in test [4]; 0.578 in [5]; -0.179 in test [6]; -0.289 in test [7]. Also, the composite z-score in test [8] was 0.105; in test [9], -0.319; in [10], 0. The compound further gave a z-score in [2] of -0.0485.

As for `COC(=O)[C@@H]1CC[C@H](C)[C@@H](c2ccc(C)cc2)N1C(=O)c1ccc(C=NO[C@H](C)c2cn([C@H](CO)Cc3ccccc3)nn2)cc1`, the composite z-score was 0.671 in test [1]; 0.776 in test [3]; 3.17 in test [4]; -0.139 in test [5]; -0.124 in test [6]; 0.191 in [7]. In addition, the composite z-score is -0.0318 in test [8], 0.462 in test [9] and 0.0997 in test [10]. Further, the z-score in test [2] is -2.17.

Turning to `COc1ccc(O[C@H]2C=C[C@@H](c3ccccc3)O[C@@H]2COC(=O)CCC(C)=NOC[C@@H](O)[C@H]2O[C@@H]3OC(C)(C)O[C@@H]3[C@H]2O)cc1`, the composite z-score in test [1] is 1.07; in test [3], 0.706; in [4] it was -0.166; in [5], -0.627; in [6] it was 0.0001; in test [7] it was -0.291. Further, the composite z-score was -0.232 in test [8], 0.419 in [9] and 0.0391 in test [10]. In [2], this compound gave a z-score of -0.0939.

Regarding `CC(=O)O[C@H]1C2=CO[C@H](C)[C@H]3[C@H]4C5=C([C@H](O)[C@H]6O[C@H]6C5=O)[C@H](OC4C)[C@@]23C(=O)[C@@H]2O[C@@H]21` (stereo not given in full), the composite z-score in test [1] was -0.361; in [3], 0.384; in [4], -0.935; in test [5], -0.994; in test [6], 0.0108; in [7], 0.0804. Also, the composite z-score in test [8] is 0.262; in test [9] it was 0.963; in test [10], -1.03. In test [2], this compound yielded a z-score of -4.68.

For the compound `CCOC(=O)[C@H](CC(C)C)NC(=O)CCC1CC(OC(=O)NCc2cccc3ccccc23)CC2(CCCC(COC(=O)NCc3cccc(C(F)(F)F)c3)O2)O1` (stereo not given in full), the composite z-score in [1] is 0.0567; in test [3], 0.67; in test [4], -0.333; in [5], -0.568; in test [6] it was -0.0643; in [7], -0.0626. The composite z-score in [8] is -0.158; in test [9], -0.0162; in test [10] it was 0.157. The compound further gave a z-score in test [2] of 1.32.

Consider `O=C1[C@H]2[C@H]3[C@H](O)[C@H](O)CC(=NOCc4ccccc4)[C@@H]3CC[C@H]2C(=O)N1Cc1ccc2c(c1)OCO2`, for which the composite z-score in test [1] is 0.0666; in test [3] it was 0.517; in [4], -0.206; in [5], -0.211; in [6], -0.091; in test [7], -0.154. The composite z-score is -0.23 in test [8], 0.366 in [9] and 0.576 in test [10]. For the same compound, the z-score in [2] was -0.276.

With `COc1ccc(O[C@H]2C=C[C@@H](c3ccccc3)O[C@@H]2COC(=O)CCC(C)=NOC(C)CN2CCCc3nc(C)c(C)cc32)cc1` (stereo not given in full), the composite z-score in test [1] is 1.31; in test [3] it was 0.646; in test [4], 0.0727; in [5], -0.384; in test [6], -0.124; in test [7], 0.0278. Further, the composite z-score in test [8] is 0.109; in test [9] it was 0.4; in test [10] it was 0.463. In [2], this compound came in with a z-score of -1.81.

In the case of `CO[C@H]1COC(=O)[C@@H](Cc2ccccc2)NC(=O)[C@@H](C)COC(=O)CCC[C@@H]1C`, the composite z-score in test [1] is -0.573; in test [3], 0.455; in test [4], -0.273; in test [5] it was -0.679; in test [6] it was -0.0478; in test [7], 0.0278. Besides, the composite z-score in [8] was -0.412; in test [9], 0.29; in test [10] it was 0.273. Also, in test [2], the z-score is -2.38.
